# From PubChem
# KB-3-1 tox: KB-3-1 parental cell cytotoxicity; KB-3-1 viability, CellTiter-Glo ATP luminescence, 72 h; Potency, µM (highest dose often 46.1 µM), most hits filed as cytotoxic; hit rate 1.4% among 400,000; note: nearly all actives have a fitted effect of over 60% in size
#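 Luminescent ATP read-out (CellTiter-Glo) measures survival of drug-naive KB-3-1 cells after 72 h compound exposure at 37 °C. Titration series was screened from lowest to highest concentration, with DMSO vehicle plates as background controls.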
# TDP1 cell CPT: growth inhibition of DT40 Tdp1-/-;hTDP1 cells with camptothecin (screen for TDP1 inhibitors); chicken DT40 Tdp1-/-;hTDP1 cells + 20 nM CPT, ATP luminescence, 48 h; Potency, µM (highest dose often 46.2 µM), inactives show at the highest dose activity change, negative = growth inhibition, most hits filed as inhibitors; hit rate 12% among 420,000; AID 686979; note: nearly all actives have a fitted effect of over 55% in size
#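 Chicken DT40 Tdp1-/- cells stably complemented with human TDP1 were seeded at 400 cells/well in medium containing 20 nM camptothecin, exposed to pin-transferred compounds, and grown at 37 °C for at least 48 hr. Viability was read as ATP luminescence.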
# KB-V1 cytotox: KB-V1 MDR subline cytotoxicity. Potency, µM (top dose mostly 46.1 µM), usual class: cytotoxic. KB-V1 MDR cells viability, CellTiter-Glo, 72 h. hit rate 3.4% among 400,000; note: nearly all actives have a fitted effect of over 60% in size
#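 qHTS viability screen in drug-selected KB-V1 MDR cells: 72 h compound treatment at 37 degrees C, ATP luminescence end point.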
# DT40 TDP1 no CPT: qHTS for Inhibitors of human tyrosyl-DNA phosphodiesterase 1 (TDP1): qHTS in cells in absence of CPT; DT40 Tdp1-/- hTDP1 cells, no CPT, ATP luminescence, 48 h; Potency, µM (doses to about 46.2 µM), for the others: at the highest dose activity change, negative = growth inhibition, hits mostly inhibitors; hit rate 15% among 420,000; AID 686978, 2013; note: nearly all actives have a fitted effect of over 55% in size
#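 Seeded 400 DT40-hTDP1 cells/well (vehicle DMSO, no 20 nM CPT); pinned compounds; ≥48 hr at 37 °C; CellTiter-Glo luminescence as viability measure.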
# HT1080 IDH1KD tx: HT-1080 IDH1 knockdown cell toxicity (counter line) | AID 686971 | Potency, µM (series often up to 46.1 µM), for the others: top-dose activity, negative = toxicity, hits mostly cytotoxic | hit rate 2% among 360,000 | HT-1080 IDH1 knockdown viability, ATP luminescence, 48 h;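 note: 0% = DMSO wells and -100% = cell-free medium wells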
#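 Knockdown cells (IDH1KD HT-1080) received compounds 2 h after plating at 750 cells/well and were kept 48 h at 37 °C in 5% FBS RPMI. A CellTiter-Glo luminescence read gave % activity for curve fitting.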
# HT1080-NT tox: kills 2HG-producing HT-1080-NT fibrosarcoma cells; HT-1080-NT fibrosarcoma viability, CellTiter-Glo ATP luminescence, 48 h; Potency, µM (top dose mostly 46.1 µM), for inactives: top-dose activity, negative = less viability, hits mostly cytotoxic; hit rate 1.6% among 360,000; AID 686970;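 note: NT is the 2HG producing partner of a matched IDH1 knockdown line; 0% = DMSO-treated cells and -100% = media-only wells without cells; nearly all actives have a fitted effect of over 55% in size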
#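 Compounds were tested in concentration-response format on HT-1080-NT cells for 48 hours at 37 degrees C. Cell viability came from CellTiter-Glo luminescence; curves were classified by r2, response magnitude and activity.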
# * hit, by the source's call; i = inactive; ? = inconclusive; . = not tested or not shown; ! = not confirmed by another sample; [ ] = another dose, or the depositor's remark. Only some compounds are listed: those with a hit (about 19% of all), similar ones and a draw of the others. Calls come from the whole dose curve; as a rule, active = well fitted curve in the direction sought with a large enough effect; inconclusive = small, poorly fitted or top-dose-only effect, or another doubt; inactive = no such curve, though single readings can be large; an effect the other way counts as inactive or inconclusive. Unless noted, % is set by controls: 0 for no effect and ±100 for the full control effect; potency is the fitted concentration of half-maximal effect.
SMILES,KB-3-1 tox,TDP1 cell CPT,KB-V1 cytotox,DT40 TDP1 no CPT,HT1080 IDH1KD tx,HT1080-NT tox
CC1CCC(C(C)C)C(OC(=O)CSc2nccc(=O)[nH]2)C1 (stereo not drawn),i,?,i,-27%,4%,4%
CCOC(=O)c1c(-c2ccccc2)oc2ccc(NS(=O)(=O)c3cc(C)c(C)cc3C)cc12,i,18µM*,i,10µM*,.,.
Cn1nc(-c2ccc(C(=O)NCC3CCCO3)cc2)c2ccccc2c1=O (stereo not drawn),i,?,i,?,-1%,-1%
COc1ccc(CCNC(=O)c2cc3c(=O)n(C)c4ccccc4c3n2C)cc1OC,i,?,?,16µM*,0%,9%
Cc1cc(NC(=O)c2cccc3c2C(=O)N(C2CCCCC2)C3)ccc1Br,i,2%,i,17%,17%,0%
O=C(OCc1cc(=O)n2nc(-c3cccs3)sc2n1)c1ccccc1Cl,i,-6%,i,-9%,.,.
CC(/C=N/NC(=O)c1cc(-c2ccc(C)s2)[nH]n1)=C\c1ccccc1,21µM*,8.2µM*,?,2.6µM*,7.3µM*,5.2µM*
O=C(O)c1cc(O)ccc1NC(=O)C(c1ccccc1)c1ccccc1,i,5%,i,30%,10%,12%
CCOc1ccc(N(CC(=O)Nc2c(C)n(C)n(-c3ccccc3)c2=O)S(=O)(=O)c2ccc(F)cc2)cc1,i,?,i,-32%,-1%,-4%
CN(C)c1ccc(N=Nc2ccccc2Br)cc1,i,-14%,i,0%,-9%,-11%
Clc1ccccc1NN(Cc1ccccn1)c1ccccc1Cl,i,?,i,23µM*,-7%,-1%
Cc1ccc(C)c(NC(=O)CN(C)C(=O)c2oc3c(Cl)cccc3c2C)c1,i,?,i,?,-20%,-17%
Cc1ccc(CCNC(=O)c2cc(-c3ccncc3)nc3ccc(S(=O)(=O)N4CCOCC4)cc23)cc1,i,?,i,?,1%,-1%
O=C(O)CCCCCN1C(=O)/C(=C/c2ccncc2)SC1=S,i,23µM*,i,23µM*,-5%,0%
CC(C)Oc1cccc(C(=O)C2CCCN(C(=O)c3ccnn3C)C2)c1 (stereo not drawn),i,?,?,21µM*,0%,-5%
Cn1c(N2CCOCC2)c(/C=N/OC(=O)c2ccc(F)cc2)c2ccccc21,4.1µM*,3.7µM*,?,2.9µM*,3.2µM*,2.8µM*
CCCCn1nnnc1NCc1cccnc1,i,8.2µM*,i,13µM*,2%,-1%
Cc1nc2sccn2c1CN1Cc2ccccc2OC(c2ccccc2F)C1 (stereo not drawn),.,6%[9.04 µM],.,18µM*,.,.
COc1ccc(C)cc1N(C(=O)c1ccccc1F)c1nc2ccccc2s1,i,?,i,18µM*,-15%,-2%
O=C(NCc1ccc2c(c1)OCO2)C(=O)Nc1cc2c3c(c1)CC(=O)N3CCC2,?,1%,?,-20%,1%,-3%
CCC1CCCCN1CCCNC(=O)c1ccc(/C=C2/Sc3ccccc3NC2=O)cc1 (stereo not drawn),i,?,i,3.7µM*,-1%,?
CS(=O)(=O)N1CCCC(C(=O)Nc2ccc(F)c(F)c2)C1 (stereo not drawn),i,-2%,i,?,-3%,8%
CCOc1ccc(-n2c(SCC(=O)Nc3ccc(Br)cc3)nc3n[nH]c(C)c3c2=N)cc1,i,13µM*,i,7.3µM*,16µM*,15µM*
NC(=O)C1CC(=O)N(c2ccc(OCc3ccc(Cl)cc3)cc2)C1 (stereo not drawn),i,?,i,23µM*,2%,1%
COc1ccc(N2C(=O)C3C4c5ccccc5C(C=Nc5ccc(C)cc5C)(c5ccccc54)C3C2=O)cc1 (stereo not drawn),i,?,?,?,-7%,1%
SMILES,KB-3-1 tox,TDP1 cell CPT,KB-V1 cytotox,DT40 TDP1 no CPT,HT1080 IDH1KD tx,HT1080-NT tox
Cc1ccc(NC(=O)COC(=O)c2ccc(S(=O)(=O)N3CCCC3)cc2)cc1,i,3%,i,1%,-4%,8%
O=C(Nc1ccccc1)c1cc2n(n1)C(C(F)(F)F)CC(C1CC1)N2 (stereo not drawn),i,1%,i,6%,10%,11%
O=C(NC1CCCC1)C1C(c2ccc(C(F)(F)F)cc2)=Nc2ccccc2N1C(=O)c1cccc(C(F)(F)F)c1 (stereo not drawn),i,?,i,?,-15%,-10%
CCOc1c(Cl)cc(/C=N/NC(N)=S)cc1OC,i,?,7.3µM*,23µM*,2%,1%
O=C(Nc1cc(C(F)(F)F)ccc1-n1cncn1)c1ccc(F)cc1Cl,i,?,i,?,10%,10%
O=C(O)c1ccccc1C(=O)Nc1ccccc1,i,2%,i,-2%,1%,10%
Cc1cccc(/C=N/NC(=O)Cc2ccc(Cl)cc2)c1O,?,18µM*,i,?,?,-27%
COc1ccccc1C(=O)NC(=S)Nc1ccc(Cc2ccncc2)cc1,?,?,i,18µM*,-4%,-10%
C[C@@H](NCCCc1cccc(C(F)(F)F)c1)c1cccc2ccccc12,?,9.4µM*,?,8.4µM*,.,.
Cc1cc(OCc2cc(C(=O)NC(C)c3c(C)nn(C)c3C)no2)cc(C)c1Cl (stereo not drawn),?,?,i,?,?,?
COC(=O)C1=CN(c2ccc(OC)cc2)C=C(C(=O)OC)C1c1ccc(C)c([N+](=O)[O-])c1,?,?,3.3µM*,21µM*,-4%,-8%
O=C1SC(Nc2ccccc2)C(=O)N1c1ccccc1 (stereo not drawn),.,2%,.,-9%,26%,15%
